High-throughput results: PubChem, The Scripps Research Institute Molecular Screening Center
PAFAH1B3 inh – PAFAH1B3 (human) inhibition. recombinant PAFAH1B3, FP-rhodamine probe, fluorescence polarization. Q15102. 0.28% of 340,000 active. inhibition, % at 3.39 µM;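 active means inhibition above the screen-wide average of all tested compounds plus 3 SD, cut at about 25% in these data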;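 further: 0% = enzyme with DMSO only and 100% = wells lacking PAFAH1B3 protein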
Target sequence (Q15102 whole entry, looked up): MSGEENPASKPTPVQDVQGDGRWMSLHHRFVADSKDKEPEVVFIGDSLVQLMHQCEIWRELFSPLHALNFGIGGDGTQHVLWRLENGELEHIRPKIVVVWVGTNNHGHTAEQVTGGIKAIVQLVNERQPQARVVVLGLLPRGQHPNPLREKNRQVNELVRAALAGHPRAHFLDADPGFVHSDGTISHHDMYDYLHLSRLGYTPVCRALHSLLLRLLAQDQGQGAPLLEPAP
PAFAH1B2 inh – inhibitors of human PAFAH1B2; P68402; recombinant PAFAH1B2, FP-rhodamine activity probe, fluorescence polarization; inhibition, % at 3.39 µM; 1.2% of 340,000 active;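 active means inhibition above the mean of all tested compounds plus 3 SD, cut at about 24% in these data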;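 further: 0% = enzyme with DMSO and 100% = wells lacking PAFAH1B2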
pPAFAH inh – inhibitors of human plasma PAF acetylhydrolase (pPAFAH). Q13093. recombinant pPAFAH, FP-rhodamine probe fluorescence polarization. inhibition, % at 3.39 µM. 1.5% of 330,000 active;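 active means inhibition above the mean inhibition across the screen plus 3 SD, cut at about 25% in these data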;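 further: inhibitors block binding of the rhodamine activity-based probe so polarization drops; 0% = enzyme with DMSO and 100% = wells lacking pPAFAH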
Target sequence (Q13093 whole entry, looked up): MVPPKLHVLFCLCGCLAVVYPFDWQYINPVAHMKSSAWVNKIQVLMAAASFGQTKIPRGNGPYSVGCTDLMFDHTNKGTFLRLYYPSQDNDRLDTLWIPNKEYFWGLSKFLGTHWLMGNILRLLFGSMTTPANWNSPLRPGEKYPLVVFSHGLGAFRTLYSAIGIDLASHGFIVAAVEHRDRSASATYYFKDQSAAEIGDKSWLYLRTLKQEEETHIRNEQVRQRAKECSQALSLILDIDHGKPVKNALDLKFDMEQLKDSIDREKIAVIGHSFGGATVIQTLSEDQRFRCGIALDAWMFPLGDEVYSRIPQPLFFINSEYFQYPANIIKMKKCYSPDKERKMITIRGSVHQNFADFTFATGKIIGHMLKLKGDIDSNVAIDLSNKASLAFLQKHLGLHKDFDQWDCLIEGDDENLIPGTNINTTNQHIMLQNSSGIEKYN
PAFAH2 inh – inhibitors of human PAFAH2; recombinant PAFAH2, FP-rhodamine activity probe, fluorescence polarization; inhibition, % at 3.39 µM; 0.99% of 340,000 active; AID 492956;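 active means inhibition above the mean over all tested compounds plus 3 SD, cut at about 30% in these data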;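 further: inhibitors block probe labeling of enzyme so polarization drops; 0% = enzyme with DMSO and 100% = wells lacking PAFAH2 protein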
eLon inh – inhibits E. coli Lon protease | P0A9M0 | AID 602123 | inhibition, % at 7.94 µM | 0.42% of 360,000 active | purified E. coli Lon protease, fluorescence polarization; in the data active means inhibition above about 13%, passing the limit was not always enough;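 further: 0% = enzyme with probe and DMSO and 100% = no enzyme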
Rin1-Abl PPI inh – inhibitors of human Rin1-Abl protein interaction. P00519+Q13671. TR-FRET Rin1/Abl binding, biochemical. inhibition, % at 7.35 µM. 0.4% of 360,000 active; in the data active means inhibition above about 5%, passing the limit was not always enough
Active calls of the source: *. The list is not random: actives were taken first. Their share in the collection is about 3.1%.

Screening COc1ccc(N2CCCC2=O)cc1S(=O)(=O)N1CCOCC1 returned eLon inh -4.7 and Rin1-Abl PPI inh -2.4.
`CCSc1nnc(NC(=O)CSc2nnc(CNC(=O)c3cc(OC)c(OC)c(OC)c3)o2)s1` gave PAFAH1B3 inh 1.1, PAFAH1B2 inh 3.4, pPAFAH inh 2.5, PAFAH2 inh 3.9, eLon inh 7.9 and Rin1-Abl PPI inh -3.5.
For Cc1nn(CC(=O)NNC(=S)NCC2CCCO2)c(C)c1Br (stereo unspecified) the results were PAFAH1B3 inh 5.8, PAFAH1B2 inh 4.7, pPAFAH inh 27.8*, PAFAH2 inh -1.4, eLon inh -9.8 and Rin1-Abl PPI inh 0.4.
COc1cc2cc(CN(Cc3nnnn3Cc3ccco3)C3CCCCC3)c(=O)[nH]c2cc1OC was read as PAFAH1B3 inh 6.5, PAFAH1B2 inh 3.8, pPAFAH inh 26.0*, PAFAH2 inh 5.9, eLon inh 3.9 and Rin1-Abl PPI inh 3.3.
O=C(O)c1cccc(CSc2nc(-c3ccccc3)cc(C(F)(F)F)n2)c1 was read as PAFAH1B3 inh 7.0, PAFAH1B2 inh 1.8, pPAFAH inh 25.6*, PAFAH2 inh -10.8, eLon inh -0.2 and Rin1-Abl PPI inh 0.8.
COc1ccc(Nc2nc(Nc3ccc(OC)cc3)nc(SC3=NCCS3)n2)cc1 was read as PAFAH1B3 inh 7.4, PAFAH1B2 inh 0.8, pPAFAH inh 34.2*, PAFAH2 inh 5.9, eLon inh 3.6 and Rin1-Abl PPI inh -2.8.
For CC(=O)c1sc(NC(=O)CSCc2c(C)noc2C)nc1-c1ccccc1 the results were PAFAH1B3 inh 7.5, PAFAH1B2 inh 0.4, pPAFAH inh 3.3, PAFAH2 inh 3.5, eLon inh -7.0 and Rin1-Abl PPI inh -3.3.
For COc1ccc(S(=O)(=O)N(C)C[C@H]2Oc3ccc(NS(=O)(=O)c4ccc(F)cc4)cc3C(=O)N([C@H](C)CO)C[C@@H]2C)cc1 the results were PAFAH1B3 inh 4.2, PAFAH1B2 inh 24.5*, pPAFAH inh 13.5, PAFAH2 inh -0.5, eLon inh -3.1 and Rin1-Abl PPI inh 3.5.
CC(=O)N1CCN(c2ccc(NC(=O)c3cc4ccccc4o3)cc2)CC1 was read as PAFAH1B3 inh 1.4, PAFAH1B2 inh 3.2, pPAFAH inh 26.0*, PAFAH2 inh -4.0, eLon inh -1.3 and Rin1-Abl PPI inh 1.4.
For CC(NS(=O)(=O)c1ccc(OCC(=O)NCc2cccnc2)cc1)c1ccccc1 (stereo unspecified) the results were PAFAH1B3 inh 2.3, PAFAH1B2 inh 10.5, pPAFAH inh 9.1, PAFAH2 inh -3.9, eLon inh -3.0 and Rin1-Abl PPI inh 4.5.
Screening Cc1ccc(S(=O)(=O)Oc2ccc(/C=C3\C(=N)N4N=C(S(C)(=O)=O)SC4=NC3=O)cc2)cc1 returned PAFAH1B3 inh -0.9, PAFAH1B2 inh 59.8*, pPAFAH inh 11.4, PAFAH2 inh -6.1, eLon inh -12.1 and Rin1-Abl PPI inh 2.5.
O=C(Nc1ncc(Cc2cccc(C(F)(F)F)c2)s1)C1CCCO1 (stereo unspecified) was read as PAFAH1B3 inh -5.9, PAFAH1B2 inh 3.4, pPAFAH inh 10.0, PAFAH2 inh -0.2, eLon inh -9.1 and Rin1-Abl PPI inh -2.2.
For Cc1ccc(C)c(NC(=O)CCN2C(=O)[C@@H]3Cc4ccccc4CN3C2=O)c1 the results were PAFAH1B3 inh 6.2, PAFAH1B2 inh 6.3, pPAFAH inh 5.1, PAFAH2 inh 3.4, eLon inh -2.7 and Rin1-Abl PPI inh 0.0.
Screening COc1ccc(C2=CC3=CC(=O)C(C)(O)C(=O)C3=CO2)cc1 (stereo unspecified) returned pPAFAH inh 38.0*.
Screening O=C(c1cc(COc2ccc(F)cc2F)on1)N1CCN(C2CCCC2)C(=O)C1 returned PAFAH1B3 inh 4.3, PAFAH1B2 inh 4.3, pPAFAH inh 0.9, PAFAH2 inh 4.3, eLon inh -7.0 and Rin1-Abl PPI inh 0.3.
Screening CN(C)CCN(CC1CCCN(Cc2ccccc2F)C1)C(=O)c1ccc(Cl)cc1 (stereo unspecified) returned PAFAH1B3 inh 0.9, PAFAH1B2 inh 2.0, pPAFAH inh 2.0, PAFAH2 inh 4.5, eLon inh 1.2 and Rin1-Abl PPI inh -0.6.
`CCn1cc(Cl)c(C(=O)Nc2nccs2)n1` gave PAFAH1B3 inh 5.8, PAFAH1B2 inh 0.4, PAFAH2 inh -10.8, eLon inh -4.9 and Rin1-Abl PPI inh -0.8.
For O=C1NC(CCc2ccccc2)C(=O)N1CCOc1cccc(Br)c1 (stereo unspecified) the results were PAFAH1B3 inh 2.1, PAFAH1B2 inh 25.7*, pPAFAH inh 12.8, PAFAH2 inh 0.8, eLon inh 5.7 and Rin1-Abl PPI inh 2.9.
CC(=O)Nc1cc(-c2ccc(CO)cc2)cn2c(-c3cccc(C(F)(F)F)c3)cnc12 was read as eLon inh -14.0 and Rin1-Abl PPI inh -0.7.
For CCOc1ccc(OCCC(=O)OCC(=O)NNC(=O)c2ccccc2)cc1 the results were PAFAH1B3 inh -0.3, PAFAH1B2 inh 0.2, pPAFAH inh 27.8*, PAFAH2 inh 7.4, eLon inh 1.4 and Rin1-Abl PPI inh 0.5.
CC(C)c1ccc(NC(=O)C2(C)Cc3c(-c4cccc(C(N)=O)c4)ccnc3O2)cc1 (stereo unspecified) was read as eLon inh -0.5 and Rin1-Abl PPI inh 3.5.
For C/C(=N/OC(=O)C1CC12CCC2)c1ccc(Br)cc1 (stereo unspecified) the results were PAFAH1B3 inh 5.2, PAFAH1B2 inh 52.5*, pPAFAH inh 4.8, PAFAH2 inh 50.6*, eLon inh -6.1 and Rin1-Abl PPI inh 1.6.
Screening O=C(COc1ccccc1)Nc1nnc(S(=O)(=O)Nc2ccccc2)s1 returned PAFAH1B3 inh 1.8, PAFAH1B2 inh 6.8, pPAFAH inh 26.7*, PAFAH2 inh 10.8, eLon inh -8.5 and Rin1-Abl PPI inh -1.2.
For O=C1CS/C(=N\C(=O)N2c3ccccc3Sc3ccccc32)N1 the results were PAFAH1B3 inh -1.1, PAFAH1B2 inh 25.3*, pPAFAH inh 26.3*, PAFAH2 inh -5.0, eLon inh -11.9 and Rin1-Abl PPI inh -7.2.
Cc1ccc(S(=O)(=O)Nc2cc(=O)[nH]c(SCc3ccccc3Cl)n2)cc1 was read as PAFAH1B3 inh 5.0, PAFAH1B2 inh -0.8, pPAFAH inh -9.4, PAFAH2 inh -1.9, eLon inh -1.1 and Rin1-Abl PPI inh 1.4.
`COc1cccc(NC(=S)NCc2ccc3c(c2)cc(C)n3C)c1` gave PAFAH1B3 inh 2.0, PAFAH1B2 inh 8.7, PAFAH2 inh 8.4, eLon inh 9.1 and Rin1-Abl PPI inh -3.4.
`Cc1cccnc1C(NC(=O)C1CCN(Cc2ccc(Oc3ccccc3)cc2)CC1)c1ccccc1` (stereo unspecified) gave eLon inh -15.5 and Rin1-Abl PPI inh -2.1.
CCOc1ccc(OCCC(=O)OCC(=O)Nc2ccc(Cl)cn2)cc1 was read as PAFAH1B3 inh 1.8, PAFAH1B2 inh 2.4, pPAFAH inh 24.7*, PAFAH2 inh 1.1, eLon inh -8.4 and Rin1-Abl PPI inh 0.5.
For Cc1ccc(C(=O)NCc2ccco2)cc1S(=O)(=O)N1CCOCC1 the results were PAFAH1B3 inh 11.5, PAFAH1B2 inh 3.7, pPAFAH inh -4.0, PAFAH2 inh -1.6, eLon inh -6.2 and Rin1-Abl PPI inh -2.5.
For NNC(=O)c1cc(NS(=O)(=O)c2cccs2)cc(NS(=O)(=O)c2cccs2)c1 the results were PAFAH1B3 inh 21.3, PAFAH1B2 inh 15.0, pPAFAH inh 29.4*, PAFAH2 inh 17.1, eLon inh -5.1 and Rin1-Abl PPI inh 1.7.
